# Assay results taken from PubChem BioAssay (NCI).
# About 83,000 compounds went through this panel and 20% of them were active in at least one assay; those are over-represented in the sample as a whole.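 Cell lines were cultured in 96-well plates, exposed to a single compound concentration, and assessed for percent growth 48 hours later.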 Activity calls are given as the source filed them. How the source made its calls: active means growth percent below 10; inactive means the rest.
# Tested on: SK-MEL-2 melanoma
# Experiment: NCI-60 one-dose screen, 48 h (100 = growth as untreated, 0 = no growth, -100 = all killed)
# Conditions: 10 µM
row,SMILES,growth
1,CCOS(=O)(=O)c1c(C(C)C)cc(C(C)C)cc1C(C)C,96.9% (inactive)
2,CC(C)CCN(CCC(C)C)CC(=O)Nc1ccc(S(=O)(=O)c2ccc(NC(=O)CN(CCC(C)C)CCC(C)C)cc2)cc1,65.4% (inactive)
3,O=C(N/N=C/c1cc([N+](=O)[O-])ccc1O)c1cccc2ccccc12,66.4% (inactive)
4,COc1cc(Cc2cc(-c3ccccc3)n[nH]c2=O)cc(OC)c1OC,56.6% (inactive)
5,C1CN(CC2CCC(CN3CCOCC3)O2)CCO1 (stereo unspecified),107% (inactive)
6,Cc1cc(=O)n2nnc3cc(Cl)c(Cl)cc3n12,102% (inactive)
7,CC(=O)N[C@H](C(=O)N[C@@H](CCCNC(=N)N)C(=O)N[C@@H](CCCCN)C(=O)N[C@@H](CCCNC(=N)N)C(=O)N[C@]1(C)CCCCCC/C=C\CCC[C@@](C)(C(=O)N[C@@H](CCCNC(=N)N)C(=O)N[C@@H](CCC(=O)O)C(=O)N[C@@H](CC(C)C)C(=O)N[C@H](C(=O)N[C@@H](CCC(=O)O)C(N)=O)C(C)C)NC(=O)[C@H](CCC(N)=O)NC(=O)[C@H](CC(C)C)NC(=O)[C@H](CC(C)C)NC(=O)[C@H](CCCNC(=N)N)NC(=O)[C@H](CCCNC(=N)N)NC(=O)[C@H](CC(C)C)NC1=O)C(C)C,53.5% (inactive)
8,Cc1ccc(/C=C2/C(=O)N(C)c3ccc(S(=O)(=O)Nc4ccc(C(C)(C)C)cc4)cc32)s1,94.3% (inactive)
9,CC(=O)[C@H]1CC[C@]2(C)[C@@H]1CC[C@@H]1[C@@]3(C)CC(CCC#N)(CCC#N)C(=O)C(C)(C)[C@@H]3CC[C@]12C,102% (inactive)
10,O=C(CCn1cnc2c(cc(-c3ccccc3)n2-c2ccccc2)c1=O)Nc1ccc(F)cc1,84.5% (inactive)
11,Cc1c(Cl)cccc1NC(=O)CN1CCOCC1,93.5% (inactive)
12,CC(C)(C)OC(=O)CN1CCc2c(sc3ncnc(N/N=C/c4cccc5ccccc45)c23)C1,71.1% (inactive)
13,CCn1c(SCc2ccc(C)cc2)nnc1-c1nn(-c2ccc(Cl)cc2Cl)c(-c2ccc(Cl)cc2)c1C,4.93% (active)
14,O=C(Nc1nc(-c2ccccc2)nc2c1sc(=S)n2-c1ccccc1)C(F)(F)F,104% (inactive)
15,Cc1c[nH]c(=O)n(Cc2nnc(CCC(=O)c3nc4ccccc4[nH]3)o2)c1=O,25.2% (inactive)
16,CCCCN(CCCC)C(=O)[C@H](CC)[C@@H]1CC[C@@H](C)[C@@H]([C@H](C)[C@@H](O)[C@@H](C)C(=O)[C@H](CC)C2O[C@]3(C=CC(=O)[C@]4(CC[C@@](C)([C@H]5CC[C@](O)(CC)[C@H](C)O5)O4)O3)[C@H](C)C[C@@H]2C)O1 (stereo partly specified),26.2% (inactive)

row,SMILES,growth
1,CCN(CC)CCOc1cccc2c1C(=O)c1ccccc1C2=O,91.8% (inactive)
2,COc1cc(OC)c2c(=O)c(O)c(-c3ccccc3)oc2c1,87.3% (inactive)
3,COc1ccc(-c2cc(-c3ccccc3)nc(SCCCC(=O)NO)n2)cc1,-7.04% (active)
4,COc1cc(-c2nn(-c3ccc(NC(=O)NCCNS(=O)(=O)c4ccc(F)cc4)cc3)cc2-c2ccncc2)ccc1Cl,8.8% (active)
5,Cc1[nH]c2ccccc2c1/C=N/Nc1ncnc2sc3c(c12)CCN(CC(=O)OC(C)(C)C)C3,92.6% (inactive)
6,O=C1CSC(=S)N1/N=C/c1ccc(Cl)s1,98.6% (inactive)
7,O=C(CC(CC(=O)c1ccccc1)c1ccccc1O)c1ccccc1,91.3% (inactive)
8,CCOC(=O)c1cc(C(=O)c2cc(OC)cc(OC)c2)n2nc(C)ccc12,15.9% (inactive)
9,CCCc1cn(CC(=O)Nc2nc3ccccc3s2)nn1,105% (inactive)
10,CC(CN(C)C)Oc1ccc(OC(C)CN(C)C)c2c1C(=O)c1ccccc1C2=O (stereo unspecified),41% (inactive)
11,COc1cc(-c2nn(-c3cccc(NC(=O)NCCNC(=O)c4cccc(C(F)(F)F)c4)c3)cc2-c2ccncc2)ccc1Cl,21.5% (inactive)
12,Cc1ccc(NCCNCC(C)(C)O)c2c(=O)c3ccc(Cl)cc3sc12,57.4% (inactive)
13,CNS(=O)(=O)Oc1ccc(-c2sc3cc(OS(=O)(=O)NC)ccc3c2C(=O)c2ccc(OCCN3CCCCC3)cc2)cc1,83.7% (inactive)
14,CN(C)CCOc1ccccc1NC1=C(Cl)C(=O)C(Nc2ccccc2OCCN(C)C)=C(Cl)C1=O,82.9% (inactive)
15,COc1cc(-c2nn(-c3cccc(NC(=O)CCNc4ccc(N5CCOCC5)cc4)c3)cc2-c2ccncc2)ccc1Cl,10.3% (inactive)
